In the supplement of paper PMC10849652:
Targets with a hit are over-represented here; the source holds about 7,900 in all. About 0.6% of all pairs of compound and target were hits.

Columns and labels:
Test in all cases: log2 fold change, soluble protein after heating vs DMSO (PISA); higher = thermal stabilisation; K562 cells, 10 uM, 30 min; active = over 0.2 and 3.5 SD of the protein, either way, in both replicates (recomputed)
[1] = compound: C1=CC=C(C=C1)[C@H](COC2=CC3=C(C=C2)NC(=O)N3)NC(=O)C4=CC=CN(C4=O)CC5=CC(=C(C=C5)F)F
Summary of the method: (§1)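 K562 cells at 2×10^6 cells/mL were exposed to 10 μM compound for 30 min, then aliquots were heated for 3 min across 48°C-58°C, pooled, and extracted in PBS containing 0.5% NP-40 at 4°C. The supernatant after 21,000xg for 90 min was taken as soluble protein and measured by TMTpro 16plex LC-MS/MS with channel sums equalised. Thermal stability is reported relative to control samples, with values from duplicates. Fold changes are given on a log2 scale.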

[2] = compound: CC1=C(SC2=C1C(=N[C@H](C3=NN=C(N32)C)CC(=O)N)C4=CC=C(C=C4)Cl)C
Summary of the method: as §1

[3] = compound: CC1=C2C(=CC=C1)N=C(N(C2=O)C3=CC=CC=C3C)CN4C=NC5=C(N=CN=C54)N
Summary of the method: as §1

[4] = compound: Cc1sc2c(c1C)C(c1ccc(Cl)cc1)=N[C@@H](CC(=O)OC(C)(C)C)c1nnc(C)n1-2
Summary of the method: as §1

[5] = compound: c1ccc([C@@H]2C[C@H]2NC2CCNCC2)cc1
Summary of the method: as §1

Measured: log2 fold change

PRMT7 (UniProt Q9NVM4)
inactive: [1] -0.051 | [2] 0.015 | [3] 0.056 | [4] 0.009 | [5] -0.027

PRKACB isoform 2 (UniProt P22694)
inactive: [1] -0.06 | [2] 0.021 | [3] 0.032 | [4] -0.038 | [5] 0.003

PPP2R5C isoform 4 (UniProt Q13362)
UniProt Q13362, sequence (Q13362 whole entry, looked up): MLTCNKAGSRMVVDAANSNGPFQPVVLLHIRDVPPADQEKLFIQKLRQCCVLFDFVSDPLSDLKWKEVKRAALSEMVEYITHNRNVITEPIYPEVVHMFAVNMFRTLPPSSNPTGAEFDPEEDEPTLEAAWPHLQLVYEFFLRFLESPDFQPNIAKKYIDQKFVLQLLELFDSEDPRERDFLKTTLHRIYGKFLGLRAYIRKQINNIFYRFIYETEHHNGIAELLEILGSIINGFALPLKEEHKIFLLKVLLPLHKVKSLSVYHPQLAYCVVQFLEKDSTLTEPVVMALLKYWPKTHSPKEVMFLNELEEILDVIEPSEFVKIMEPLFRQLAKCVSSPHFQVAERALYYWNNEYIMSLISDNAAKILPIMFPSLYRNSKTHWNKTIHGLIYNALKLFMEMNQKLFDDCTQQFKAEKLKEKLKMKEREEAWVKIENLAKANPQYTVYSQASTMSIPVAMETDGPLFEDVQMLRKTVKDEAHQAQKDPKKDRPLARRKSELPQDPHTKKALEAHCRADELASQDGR
inactive: [1] -0.03 | [2] -0.003 | [3] 0.117 | [4] -0.019 | [5] 0.012

PDS5B (UniProt Q9NTI5)
inactive: [1] -0.153 | [2] 0.029 | [3] 0.169 | [4] 0.233 | [5] -0.011

PIR (UniProt O00625)
inactive: [1] 0.016 | [2] 0.064 | [3] 0.027 | [4] -0.029 | [5] 0.002

PTP4A2 (UniProt Q12974)
inactive: [1] -0.021 | [2] 0.028 | [3] 0.056 | [4] 0.052 | [5] -0.029

PEX11B (UniProt O96011)
inactive: [1] -0.027 | [2] 0.056 | [3] -0.01 | [4] -0.008 | [5] -0.005

PTPN12 (UniProt Q05209)
inactive: [1] 0.035 | [2] 0.034 | [3] 0.091 | [4] 0.024 | [5] 0.015

PDCD6 (UniProt O75340)
inactive: [1] -0.024 | [2] 0.057 | [3] 0.107 | [4] -0.052 | [5] 0.003

PNPLA2 (UniProt Q96AD5)
inactive: [1] 0.06 | [2] 0.014 | [3] 0.037 | [4] 0.068 | [5] -0.046

PC (UniProt P11498)
inactive: [1] -0.012 | [2] 0.031 | [3] 0.111 | [4] 0.025 | [5] -0.021

PAK4 (UniProt O96013)
inactive: [1] -0.005 | [2] 0.045 | [3] 0.102 | [4] -0.02 | [5] -0.016

PPP2R5C isoform 5 (UniProt Q13362)
inactive: [1] -0.039 | [2] 0.001 | [3] 0.084 | [4] -0.067 | [5] -0.029

PDCD4 (UniProt Q53EL6)
inactive: [1] -0.055 | [2] 0.002 | [3] 0.053 | [4] -0.167 | [5] -0.003

PJA2 (UniProt O43164)
inactive: [1] 0.005 | [2] -0.042 | [3] 0.021 | [4] 0.006 | [5] 0.024

PFAS (UniProt O15067)
UniProt O15067, sequence (O15067 whole entry, looked up): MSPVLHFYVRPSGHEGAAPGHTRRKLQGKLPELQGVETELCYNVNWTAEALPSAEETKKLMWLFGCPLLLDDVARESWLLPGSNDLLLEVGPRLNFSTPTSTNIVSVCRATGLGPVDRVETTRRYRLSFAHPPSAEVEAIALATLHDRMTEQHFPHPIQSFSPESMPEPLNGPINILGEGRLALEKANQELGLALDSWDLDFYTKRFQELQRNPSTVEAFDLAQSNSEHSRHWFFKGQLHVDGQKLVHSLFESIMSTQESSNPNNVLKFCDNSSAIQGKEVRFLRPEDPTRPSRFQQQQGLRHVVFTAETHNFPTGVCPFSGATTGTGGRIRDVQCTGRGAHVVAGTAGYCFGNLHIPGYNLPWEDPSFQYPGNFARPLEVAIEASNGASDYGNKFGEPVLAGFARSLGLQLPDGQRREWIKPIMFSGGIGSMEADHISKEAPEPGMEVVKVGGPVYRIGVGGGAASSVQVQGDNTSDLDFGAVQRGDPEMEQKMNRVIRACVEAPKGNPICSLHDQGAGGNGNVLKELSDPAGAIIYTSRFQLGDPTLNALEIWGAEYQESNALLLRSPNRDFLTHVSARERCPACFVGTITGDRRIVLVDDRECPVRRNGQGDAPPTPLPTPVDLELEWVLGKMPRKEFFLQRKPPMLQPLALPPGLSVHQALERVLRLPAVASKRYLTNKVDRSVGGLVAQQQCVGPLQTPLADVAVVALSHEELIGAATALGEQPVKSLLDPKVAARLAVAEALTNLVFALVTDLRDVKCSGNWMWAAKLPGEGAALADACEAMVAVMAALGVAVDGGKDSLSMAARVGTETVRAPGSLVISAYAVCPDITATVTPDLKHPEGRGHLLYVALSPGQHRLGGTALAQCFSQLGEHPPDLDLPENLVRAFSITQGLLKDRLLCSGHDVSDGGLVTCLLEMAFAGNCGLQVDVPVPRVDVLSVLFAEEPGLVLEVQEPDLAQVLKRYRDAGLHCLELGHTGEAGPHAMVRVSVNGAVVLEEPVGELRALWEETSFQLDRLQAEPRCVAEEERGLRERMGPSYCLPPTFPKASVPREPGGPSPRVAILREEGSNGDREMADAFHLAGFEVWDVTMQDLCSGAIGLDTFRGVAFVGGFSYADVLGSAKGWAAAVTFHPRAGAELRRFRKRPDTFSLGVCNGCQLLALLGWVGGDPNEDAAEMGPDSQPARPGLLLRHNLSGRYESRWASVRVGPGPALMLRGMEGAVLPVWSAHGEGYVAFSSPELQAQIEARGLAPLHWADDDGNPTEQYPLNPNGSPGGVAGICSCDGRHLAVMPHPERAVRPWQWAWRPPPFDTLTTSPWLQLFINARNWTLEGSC
inactive: [1] -0.08 | [2] 0.021 | [3] 0.144 | [4] 0.014 | [5] -0.065

PYGL (UniProt P06737)
inactive: [1] 0.006 | [2] 0.047 | [3] 0.026 | [4] 0.006 | [5] -0.032

PRIM2 (UniProt P49643)
inactive: [1] -0.07 | [2] 0.063 | [3] 0.189 | [4] 0.014 | [5] -0.092

PMM1 (UniProt Q92871)
inactive: [1] -0.031 | [2] -0.001 | [3] 0.091 | [4] 0.004 | [5] -0.006

PDE2A (UniProt O00408)
inactive: [1] 0.079 | [2] 0.08 | [3] 0.16 | [4] -0.024 | [5] 0.065

PTTG1IP (UniProt P53801)
inactive: [1] 0.149 | [2] -0.055 | [3] -0.134 | [4] 0.04 | [5] 0.084

PTGFRN (UniProt Q9P2B2)
inactive: [1] -0.014 | [2] 0.036 | [3] 0.043 | [4] 0.04 | [5] -0.006

PLCB3 (UniProt Q01970)
inactive: [1] -0.019 | [2] -0.015 | [3] 0 | [4] -0.048 | [5] -0.062

PPOX (UniProt P50336)
inactive: [1] 0.385 | [2] 0.092 | [3] 0.129 | [4] 0.04 | [5] -0.045

POMK (UniProt Q9H5K3)
UniProt Q9H5K3, sequence (Q9H5K3 whole entry, looked up): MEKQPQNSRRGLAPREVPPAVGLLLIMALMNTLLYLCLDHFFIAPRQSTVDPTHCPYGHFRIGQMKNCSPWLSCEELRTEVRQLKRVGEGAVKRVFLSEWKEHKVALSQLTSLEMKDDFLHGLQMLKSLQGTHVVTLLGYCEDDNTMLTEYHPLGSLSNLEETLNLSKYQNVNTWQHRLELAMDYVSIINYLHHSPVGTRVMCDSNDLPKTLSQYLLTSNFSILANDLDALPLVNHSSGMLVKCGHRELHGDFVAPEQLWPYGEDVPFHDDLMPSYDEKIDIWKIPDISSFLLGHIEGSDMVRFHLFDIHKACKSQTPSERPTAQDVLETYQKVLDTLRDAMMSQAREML
inactive: [1] 0.04 | [2] 0.027 | [3] -0.041 | [4] -0.067 | [5] -0.022

PSMD8 (UniProt P48556)
inactive: [1] 0.014 | [2] -0.07 | [3] -0.01 | [4] -0.001 | [5] 0.071

PRPF3 (UniProt O43395)
inactive: [1] -0.09 | [2] -0.208 | [3] 0.08 | [4] -0.017 | [5] 0.115

POLR2M (UniProt P0CAP2)
inactive: [1] -0.021 | [2] 0.096 | [3] 0.045 | [4] 0.004 | [5] -0.062

PSMD3 (UniProt O43242)
inactive: [1] 0.028 | [2] -0.055 | [3] -0.006 | [4] -0.023 | [5] -0.011

PSMD11 (UniProt O00231)
inactive: [1] 0.043 | [2] -0.049 | [3] -0.053 | [4] -0.017 | [5] 0

PBK (UniProt Q96KB5)
UniProt Q96KB5, sequence (Q96KB5 whole entry, looked up): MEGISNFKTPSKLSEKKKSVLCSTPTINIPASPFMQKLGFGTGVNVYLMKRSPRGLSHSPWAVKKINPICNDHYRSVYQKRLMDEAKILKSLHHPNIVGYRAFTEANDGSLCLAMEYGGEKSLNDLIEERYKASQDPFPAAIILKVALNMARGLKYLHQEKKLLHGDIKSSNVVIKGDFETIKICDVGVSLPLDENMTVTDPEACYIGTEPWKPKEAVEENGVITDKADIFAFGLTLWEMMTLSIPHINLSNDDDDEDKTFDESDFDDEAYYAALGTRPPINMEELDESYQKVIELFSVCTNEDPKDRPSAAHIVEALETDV
inactive: [1] -0.06 | [2] 0.016 | [3] 0.067 | [4] 0.023 | [5] -0.016

PPP4R3B (UniProt Q5MIZ7)
inactive: [1] -0.014 | [2] 0.069 | [3] 0.134 | [4] 0.003 | [5] -0.005

PXK (UniProt Q7Z7A4)
inactive: [1] -0.015 | [2] 0.04 | [3] 0.098 | [4] 0.011 | [5] -0.045

PIK3R1 (UniProt P27986)
inactive: [1] -0.059 | [2] 0.019 | [3] 0.138 | [4] 0.005 | [5] -0.027

PPP2R5E (UniProt Q16537)
inactive: [1] -0.045 | [2] 0.1 | [3] 0.105 | [4] -0.118 | [5] 0.05

PLCL1 (UniProt Q15111)
UniProt Q15111, sequence (Q15111 whole entry, looked up): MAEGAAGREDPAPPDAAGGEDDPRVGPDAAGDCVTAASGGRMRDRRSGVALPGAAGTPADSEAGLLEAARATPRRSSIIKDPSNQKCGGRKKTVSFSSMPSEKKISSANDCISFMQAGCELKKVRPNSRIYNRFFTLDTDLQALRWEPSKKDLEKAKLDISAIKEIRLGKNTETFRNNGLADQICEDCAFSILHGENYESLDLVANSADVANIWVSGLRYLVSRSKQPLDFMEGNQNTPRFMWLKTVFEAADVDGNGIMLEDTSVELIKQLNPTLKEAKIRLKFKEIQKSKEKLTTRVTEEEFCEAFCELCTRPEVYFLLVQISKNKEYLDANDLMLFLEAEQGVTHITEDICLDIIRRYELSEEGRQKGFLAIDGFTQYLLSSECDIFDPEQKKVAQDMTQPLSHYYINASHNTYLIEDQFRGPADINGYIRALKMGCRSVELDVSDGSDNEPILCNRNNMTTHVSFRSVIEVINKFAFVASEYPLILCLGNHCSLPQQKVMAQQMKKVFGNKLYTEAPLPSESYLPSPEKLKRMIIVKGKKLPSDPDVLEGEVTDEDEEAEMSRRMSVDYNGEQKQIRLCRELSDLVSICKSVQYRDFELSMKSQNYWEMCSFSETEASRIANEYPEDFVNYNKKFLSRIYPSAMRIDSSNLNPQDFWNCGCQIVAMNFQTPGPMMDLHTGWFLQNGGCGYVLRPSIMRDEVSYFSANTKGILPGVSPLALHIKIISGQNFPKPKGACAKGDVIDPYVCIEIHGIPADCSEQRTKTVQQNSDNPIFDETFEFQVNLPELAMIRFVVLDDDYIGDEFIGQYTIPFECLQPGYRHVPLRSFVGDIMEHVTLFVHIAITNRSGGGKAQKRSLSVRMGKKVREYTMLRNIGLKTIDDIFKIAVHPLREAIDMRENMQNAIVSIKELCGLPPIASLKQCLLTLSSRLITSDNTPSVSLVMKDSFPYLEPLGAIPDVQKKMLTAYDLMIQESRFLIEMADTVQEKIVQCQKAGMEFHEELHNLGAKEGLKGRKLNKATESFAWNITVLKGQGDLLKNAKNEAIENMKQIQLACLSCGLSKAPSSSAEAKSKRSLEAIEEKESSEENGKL
inactive: [1] 0.12 | [2] 0.073 | [3] 0.165 | [4] -0.029 | [5] 0.052

POLR2M (UniProt Q6EEV4)
UniProt Q6EEV4, sequence (Q6EEV4 whole entry, looked up): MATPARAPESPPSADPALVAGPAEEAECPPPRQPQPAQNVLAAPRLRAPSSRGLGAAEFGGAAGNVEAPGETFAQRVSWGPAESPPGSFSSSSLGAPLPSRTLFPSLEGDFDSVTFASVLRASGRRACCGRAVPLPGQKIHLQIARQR
inactive: [1] 0.092 | [2] 0.105 | [3] -0.002 | [4] -0.128 | [5] -0.107

PSMD12 (UniProt O00232)
inactive: [1] 0.021 | [2] -0.063 | [3] -0.066 | [4] -0.045 | [5] -0.009

PFDN1 (UniProt O60925)
UniProt O60925, sequence (O60925 whole entry, looked up): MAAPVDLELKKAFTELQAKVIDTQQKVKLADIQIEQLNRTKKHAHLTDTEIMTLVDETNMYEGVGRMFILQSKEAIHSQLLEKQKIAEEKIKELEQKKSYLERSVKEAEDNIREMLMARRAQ
inactive: [1] -0.102 | [2] 0.155 | [3] 0.061 | [4] -0.171 | [5] -0.061

PTPMT1 (UniProt Q8WUK0)
inactive: [1] -0.019 | [2] 0.086 | [3] 0.029 | [4] 0.066 | [5] 0.01

PSMD1 (UniProt Q99460)
inactive: [1] 0.017 | [2] -0.087 | [3] -0.058 | [4] -0.017 | [5] 0

PMPCA (UniProt Q10713)
inactive: [1] -0.015 | [2] 0.121 | [3] 0.06 | [4] 0.018 | [5] -0.047

PCTP (UniProt Q9UKL6)
inactive: [1] -0.033 | [2] -0.101 | [3] 0.028 | [4] -0.023 | [5] 0.018

PLEKHM2 (UniProt Q8IWE5)
inactive: [1] -0.027 | [2] 0.076 | [3] -0.016 | [4] 0.089 | [5] -0.048

PRG4 (UniProt Q92954)
inactive: [1] 0.007 | [2] -0.044 | [3] -0.15 | [4] -0.309 | [5] -0.033

PDIK1L (UniProt Q8N165)
UniProt Q8N165, sequence (Q8N165 whole entry, looked up): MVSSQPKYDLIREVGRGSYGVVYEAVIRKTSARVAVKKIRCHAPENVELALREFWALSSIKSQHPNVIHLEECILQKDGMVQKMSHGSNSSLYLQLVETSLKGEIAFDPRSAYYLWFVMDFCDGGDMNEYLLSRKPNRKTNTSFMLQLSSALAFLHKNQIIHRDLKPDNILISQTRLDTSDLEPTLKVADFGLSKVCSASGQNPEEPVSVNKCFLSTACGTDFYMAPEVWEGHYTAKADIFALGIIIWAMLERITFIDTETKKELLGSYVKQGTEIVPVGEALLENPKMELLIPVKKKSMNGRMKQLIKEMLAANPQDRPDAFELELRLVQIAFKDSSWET
inactive: [1] -0.255 | [2] 0.001 | [3] 0.044 | [4] 0.062 | [5] -0.005

PRCP (UniProt P42785)
inactive: [1] 0.023 | [2] -0.036 | [3] -0.061 | [4] 0.018 | [5] 0.062

PIP4K2C (UniProt Q8TBX8)
inactive: [1] -0.148 | [2] 0.034 | [3] 0.05 | [4] -0.029 | [5] -0.042

QRICH1 (UniProt Q2TAL8)
UniProt Q2TAL8, sequence (Q2TAL8 whole entry, looked up): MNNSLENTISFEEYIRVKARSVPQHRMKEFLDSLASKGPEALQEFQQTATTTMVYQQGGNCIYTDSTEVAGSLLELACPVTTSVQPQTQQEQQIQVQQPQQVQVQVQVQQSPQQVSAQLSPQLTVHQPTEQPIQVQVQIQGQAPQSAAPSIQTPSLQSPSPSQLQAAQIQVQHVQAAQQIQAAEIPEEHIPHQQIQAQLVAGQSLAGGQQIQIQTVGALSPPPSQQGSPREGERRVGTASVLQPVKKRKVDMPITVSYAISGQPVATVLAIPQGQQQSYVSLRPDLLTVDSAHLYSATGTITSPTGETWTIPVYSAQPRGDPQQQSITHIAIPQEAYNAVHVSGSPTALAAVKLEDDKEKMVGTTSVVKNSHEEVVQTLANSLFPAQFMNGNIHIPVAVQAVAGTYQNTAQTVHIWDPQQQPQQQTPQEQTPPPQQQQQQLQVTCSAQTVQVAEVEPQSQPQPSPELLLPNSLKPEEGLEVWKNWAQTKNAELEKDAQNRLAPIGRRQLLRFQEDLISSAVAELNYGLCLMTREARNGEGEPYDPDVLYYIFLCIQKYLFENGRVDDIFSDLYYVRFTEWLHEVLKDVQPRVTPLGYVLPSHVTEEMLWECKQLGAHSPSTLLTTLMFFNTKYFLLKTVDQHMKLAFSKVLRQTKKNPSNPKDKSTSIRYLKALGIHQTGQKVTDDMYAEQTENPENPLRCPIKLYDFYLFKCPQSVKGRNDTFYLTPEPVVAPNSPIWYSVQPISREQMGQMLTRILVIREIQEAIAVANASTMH
inactive: [1] -0.029 | [2] -0.148 | [3] 0 | [4] -0.02 | [5] -0.016
